ERK EGF block – inhibitors of EGF-stimulated ERK signaling pathway | Potency, µM (titrated, usually from 11.5 µM), for inactives: at the top dose activity change, negative = inhibition, hits mostly inhibitors | HEK293-V1b, EGF-stimulated phospho-ERK AlphaScreen | actives 0.41% (n = 130,000); active = well fitted inhibition curve with a large enough effect;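 also: plate controls were stimulated vehicle wells for no effect and unstimulated vehicle basal for full effect; nearly all actives have a fitted effect of over 55% in size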
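Readout: AlphaScreen signal for phosphorylated ERK in lysed HEK293 cells stably expressing V1b. Stimulus 25 nM EGF, 5 min, following 30 min compound exposure. Data scaled to DMSO basal and full EGF activation.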
The depositor's hits bear a star; ! = repeats disagree; [ ] = remark or other dose. The full list was thinned out, with hits kept by preference. Potency is read from the fitted curve at half-maximal effect.

SMILES | ERK EGF block
COc1ccc(C)cc1N1C(=N)/C(=C2/Nc3ccccc3S2)C(c2ccccc2)C1=O (configuration not stated) | 20µM*
CCCOc1ccc(/C=N/NC(=S)Nc2ccccc2[N+](=O)[O-])c(O)c1 | 2%
CCOc1ccc2c(c1)-c1c(ssc1=S)C(C)(C)N2C(=O)CSC1=NCCS1 | 18µM*
O=C(c1cc([N+](=O)[O-])cc([N+](=O)[O-])c1)N(c1ccccn1)c1ccccn1 | -2%
CCOC(=O)C(C(=O)c1ccccc1)[C@H](CCc1ccccc1)NC(=O)OC (some centres not stated) | -7%
COc1ccc(/C=C/C(=O)O)cc1Cl | -2%[57.5 µM]
CC(=O)OC1CCC23CC1(C)CCC2C(C)(C)CC3OC(C)=O (configuration not stated) | 26%
COc1ccc2oc(-c3ccc(O)cc3)cc(=O)c2c1 | 3%
COc1ccc(OCCn2nnc(-c3ccc(Cl)cc3)n2)cc1 | 4%
CCOC(=O)C1=C(SCC)c2cc3c(n2C1=O)CCCC3 | 25µM*
CC1CCC(C(C)C)[C@H](OC(=O)c2ccccc2)C1 (some centres not stated) | 17%
CCN(CC)CCCn1c(-c2ccccc2)nc2c(N3CCOCC3)nc(C)nc21 | -4%
O=S(=O)(c1cccc(NC(=S)N2CCN(c3cccc(Cl)c3)CC2)c1)C(F)F | 25µM*
CC(C)(C)c1ccc(OCCOc2ccc(C(C)(C)C)cc2NC=O)c(NC=O)c1 | 32µM*
O=C(Nc1cccc(Cl)c1)c1cccc(Oc2ccc([N+](=O)[O-])cc2Cl)c1 | -4%
CCCCC/C=C\C\C=C/C=C/C=C/[C@@H](SCC(NC(=O)CCC(N)C(=O)O)C(=O)NCC(=O)O)[C@@H](O)CCCC(=O)O (some centres not stated) | -18%
C=C1CC[C@@H]2O[C@@]2(C)CC[C@H]2[C@H]1CC2(C)C | -8%
CCCCCCCC1=Cc2ccc(F)cc2C(C(C(C)=O)C(=O)OC)N1C(=O)OC (configuration not stated) | -5%
O=[N+]([O-])c1cccc(-c2ncc3ccccn23)c1 | -22%
c1cncc(N=c2scc(-c3cccc4ccccc34)n2CCCn2ccnc2)c1 | 7%
COc1ccc2c(c1)O[C@H](c1ccc3c(c1)OCO3)[C@@H](OC(=O)Nc1ccc(C)c(Br)c1)C2=O | -8%
CCN(CC)c1ccc(/C=C(/C#N)C(=O)NC(C)C)o1 | -7%
CC(OC(=O)C1CCCCC1)c1nc2ccccc2[nH]1 (configuration not stated) | -6%
CC12C=C(/C=C/CCc3ccco3)C(C)(C1)[C@H](CCc1ccco1)CC2=O (some centres not stated) | -3%
Cc1nc(NCCO)c2nc(-c3ccccc3)n(CCCN(C)C)c2n1 | 11%
SMILES | ERK EGF block
Cc1n[nH]c(=O)[nH]c1=O | 6%[25.7 µM]
COC[C@H]1OC=C[C@@H](OC)[C@@H]1OC | -16%
Nc1ncn([C@H]2O[C@@H](CO)[C@@H](O)[C@@H]2O)c(=O)n1 | -4%[25.7 µM]
C/C(=N\Nc1ccc(S(=O)(=O)Nc2ccccc2)cc1[N+](=O)[O-])c1ccncc1 | -4%
COC(=O)[C@@]1(Cc2ccccc2)[C@H]2c3cc(C(=O)N4CCCC4)n(Cc4ccc(O)c(OC)c4)c3C[C@H]2CN1C(=O)c1ccccc1 | 2%
O=C(c1cc(C(F)(F)F)cc(C(F)(F)F)c1)N1CCC2(CC1)CN(c1ccccc1)C2 | 4%
COc1cc(OC)c2ccc(=O)oc2c1C(CCN1CCCC(C)C1)c1ccc(N(C)C)cc1 (configuration not stated) | -20%[57.5 µM]
Cc1c2cc(O)c(=O)cc-2oc2cc(O)c(O)cc12 | 1%[57.5 µM]
C=C1C(=O)C=C2CN(C(=O)c3ccccc3)[C@@](Cc3ccc(F)cc3)(C(=O)OC)[C@@H]12 | 22µM*
CCCCC/C=C\C[C@@H](O)/C=C/C=C\CCC(=O)O | -5%
Cc1ccc(CN2CCN(C(=O)c3ccco3)CC2)cc1 | -2%
CC(=O)O[C@]1(C(C)=O)CC[C@H]2C3C=C(Cl)C4=CC(=O)[C@@H]5C[C@H]5[C@]4(C)C3CC[C@@]21C (some centres not stated) | -1%
O=C(c1cc(COc2ccc3ncccc3c2)on1)N1CCCCCC1 | -2%
O=C(Nc1ccc(Cl)c(Cl)c1)c1ccc(Cl)c(Cl)c1 | -8%[57.5 µM]
C/C=C(/C)C(=O)OC1C(OC(C)=O)[C@@]2(CO)C(O)C[C@@]3(C)C(=CCC4[C@@]5(C)CCC(OC6OC(C(=O)O)[C@@H](O[C@@H]7OC(CO)C(O)C(O)C7O)C(O)[C@H]6O[C@@H]6OC(CO)C(O)C(O)C6O)[C@](C)(CO)C5CC[C@@]43C)C2CC1(C)C (some centres not stated) | 7%
CC1(C)CC[C@]2(C(=O)O)CC[C@@]3(C)C(=CCC4[C@@]5(C)CCC(O)[C@@](C)(CO)C5CC[C@@]43C)C2C1 (some centres not stated) | 10%
COc1ccc(OC)c2c(=S)c3ccccc3[nH]c12 | -1%
COc1c(-c2coc3cc4c(cc3c2=O)CC(OC(C)=O)C(C)(C)O4)ccc2c1C=CC(C)(C)O2 (configuration not stated) | 47%
O=C(Nc1ccc(Cl)c(Cl)c1)Nc1cc(C(=O)NC2CC2)ccc1Cl | 28µM*
CN(CCc1ccc(Cl)c(Cl)c1)CCN1CCCC1 | -3%
Cc1cnc(CN2CCc3c([nH]c4ccccc34)C2CC(C)C)[nH]1 (configuration not stated) | -5%
O=C(NCc1ccccn1)c1cc(-c2ccc(Cl)cc2)nc2ccccc12 | -2%
O=C(NCCc1cn2ccccc2n1)c1cc(COc2ccc3ncccc3c2)on1 | 28µM*
CCOC(=O)CNc1oc(-c2ccccc2)nc1-c1ccccc1 | -3%
Cc1ccc(C)n1-c1ccccc1N1CCCCC1 | -2%
SMILES | ERK EGF block
COc1ccc(-c2coc3c(O)c(OC)ccc3c2=O)cc1 | 16%
CC(C)CC(=O)/C(=C\c1ccc(Cl)cc1Cl)n1cncn1 | 28µM*
COc1cccc(N=c2oc3cc(O)ccc3cc2C(=O)NCC2CCCO2)c1 (configuration not stated) | 28µM*
COC(=O)c1ccc(C(NC(=O)OCc2ccccc2)/C(C)=C/[C@@H](C)C(=O)NCc2nc3ccccc3s2)cc1 (some centres not stated) | -3%
Cc1nn(-c2nnc(NCc3ccccc3)nn2)c(C)c1Br | 22µM*
CC(=O)OC1COC(OC2C(O)C(C)OC(OC3C(OC4CCC5(C)C(CCC6(C)C5CC=C5C7CC(C)(C)CCC7(C(=O)O)CCC56C)C4(C)CO)OCC(O)C3O)C2O)C(O)C1OC(C)=O (configuration not stated) | 20µM*
CC(C)c1ccc(/C=C/C(=O)Nc2ccc(CN3CCOCC3)cc2)cc1 | 35µM*
NC(=O)c1cc[n+](CC2=C(C(=O)[O-])N3C(=O)[C@@H](NC(=O)Cc4cccs4)[C@@H]3SC2)cc1 | 15%[25.7 µM]
COCCOc1ccc(C(F)(F)F)cc1NC(=O)c1ccc(F)cc1 | -2%
C=CCC(C)(O)c1ccsc1 (configuration not stated) | -12%
COC(=O)[C@@]1(Cc2ccccc2)[C@H]2c3cc(C(=O)N(C)C)n(Cc4ccccc4)c3C[C@H]2CN1C(=O)c1ccccc1 | -16%
COc1ccc2c(c1)C(=O)[C@@H](OC(=O)NCCOc1ccccc1)[C@H](c1ccc(OC)c(Br)c1)O2 | -12%
CC1=NN(c2ccccc2)C(=O)C1=C(C)C | -4%
CCC(C(=O)C(C)C(O)C(C)CCc1ccc(C)c(O)c1C(=O)O)C1OC(CC)(C2CC[C@@](O)(CC)C(C)O2)CC1C (some centres not stated) | -6%
Cc1ccc(-c2csc3ncnc(Nc4ccc(C(=O)O)cc4)c23)cc1 | 10%[57.5 µM]
CNc1nc(-c2ccc(N(C)C)cc2)nc2ccccc12 | 30%

Source: PubChem BioAssay
